# Test results from paper PMC5540273 (PLoS ONE, 2017).
# Test system: GAK
# Settings: concentration: 1 μM, replicates: in singlicate; n = 1
# 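Also: KINOMEscan kinase panel screen.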
row,Compound,%Inh
1,OCCCNc1nccc(-c2c(-c3cccc(C(F)(F)F)c3)nn3cc(C(F)(F)F)ccc23)n1 [GW630813],8%
2,COc1cc(Nc2nccc(N3CCC(NC(=O)C4COc5ccccc5O4)C3)n2)cc(OC)c1OC (stereo not shown) [GSK1379761],37%
3,CCc1ccc(-c2ccc3c(c2)-c2nn(C)cc2S(=O)(=O)N3C)cc1,0%
4,COc1cc(Nc2nccc(N3CCC(NC(=O)C(C)c4ccc(Cl)cc4)C3)n2)cc(OC)c1OC (stereo not shown) [GSK1379757],0%
5,CCS(=O)c1ccc(-c2coc3ccc(-c4nnc(C)o4)cc23)cc1 (stereo not shown),0%
6,O=C1NC(=O)C(c2ccccc2)=C1Nc1cccc(O)c1 [SB-390534],11%
7,COc1cccc(-n2cnc3c(N)ncnc32)c1 [SKF-97416],26%
8,COc1cc2ncn(-c3cc(OCc4ccncc4)c(C(N)=O)s3)c2cc1OC [GSK336313],17%
9,COC(=O)c1c(-c2ccccc2)c2cc(Br)ccc2c(=O)n1Cc1ccc(S(C)(=O)=O)cc1,9%
10,Nc1ncnc2c1ncn2-c1cccc(F)c1 [SKF-97560],1%
11,Nc1n[nH]c2nnc(-c3ccccc3)c(-c3ccccc3)c12 [GW554060],1%
12,Cc1ccc(-c2ccc3c(ccc4sc5c(c43)NC[C@@H](C)N=C5N(C)C)n2)cn1,0%
13,COc1cc2ncn(-c3cc(OCc4ccc(S(C)(=O)=O)cc4)c(C(N)=O)s3)c2cc1OC [GW869979],7%
14,Cl.NS(=O)(=O)c1cccc(Nc2cc(-c3ccc(F)cc3)n[nH]2)c1 [GW824645],0%
15,COc1cccc(C2=C(N(C)c3ccccc3)C(=O)NC2=O)c1 [SB-334865],0%
16,CCn1c(-c2ccoc2)nc2cnccc21 [SB-733887],0%
17,COc1cc2nccc(Nc3cccc(Oc4ccccc4)c3)c2cc1OC.Cl [GW284543],0%
18,CCC(=O)c1c(-c2ccccc2)c2cc(Cl)ccc2c(=O)n1Cc1cc(S(C)(=O)=O)n(CC(N)=O)n1,0%
19,CCn1c(-c2nonc2N)nc2ccccc21 [SB-693162/GW549034],0%
20,CN(C)c1cc(-c2ccc3c(N)n[nH]c3c2)nc(N)n1 [GSK2219329],0%
21,Cc1ccccc1COc1cc(-n2cnc3cc(Cl)ccc32)sc1C(N)=O [GW813349],1%
22,Cl.c1ccc(Cn2cnc3cc(Nc4ncnc5ccccc45)ccc32)cc1 [GW272142],0%
23,Nc1ncnc2c1ncn2-c1cccc2ccccc12 [SKF-97184],0%
24,COc1ccc(CNC(=O)NC2CCN(c3ccnc(Nc4ccc(F)cc4)n3)C2)cc1 (stereo not shown) [GSK1379706],19%

# Test system: T1, GCN2(Kin.Dom.2,S808G)
# T1 construct: gene EIF2AK4
# Settings: concentration: 1 μM, replicates: in singlicate; n = 1
row,Compound,%Inh
1,C[C@@H]1CC[C@H](C(=O)NC2CCCCC2)CN1c1cc(-c2ccc3c(N)n[nH]c3c2)nc(N)n1 [GSK2291363],0%
2,Cc1nc(N(C)[C@H]2CN(C(=O)CC#N)CC[C@H]2C)c2cc[nH]c2n1,0%
3,Nc1nccc2scc(-c3ccc4c(c3)CCN4C(=O)Cc3ccccc3)c12 [GSK2576924],0%
4,COc1cc(OC)cc(-c2cc3cnc(N)nc3nc2NC(=O)NC(C)(C)C)c1,3%
5,O=C(Nc1n[nH]c2cc(-c3ccccc3F)ccc12)C1CC1 [SB-733371],0%
6,CCCNC(=O)Nc1ccc(Oc2ncnc3ccn(C)c23)cc1,10%
7,COc1cc2ncn(-c3cc(OCc4ccncc4Br)c(C(N)=O)s3)c2cc1OC [GW854278],0%
8,Cc1nn2c(=O)cc(N3CCOCC3)nc2n1Cc1cccc(Cl)c1Cl [GSK2342769],3%
9,Cc1c(Cn2c(C)nn3c(=O)cc(N4CCO[C@H](C)C4)nc23)cccc1C(F)(F)F [GSK2373690],3%
10,COc1cc2nccc(Nc3ccc(OCc4ccc(NC(C)=O)cc4)cc3)c2cc1OC.Cl [GW440135],4%
11,Cc1cccc(-c2nc(Nc3ccc4c(cnn4C)c3)c3ccccc3n2)n1 [GW876731],12%
12,CCCC(=O)Nc1n[nH]c2ncc(-c3cccc4ccccc34)cc12 [SB-642057],0%
13,FC(F)(F)c1ccc(-c2ncn(CCCN3CCOCC3)c2-c2ccncc2)cc1 [SB-217780],8%
14,OCCCNc1nccc(-c2c(-c3cccc(C(F)(F)F)c3)nn3cc(C(F)(F)F)ccc23)n1 [GW630813],0%
15,COc1cc(Nc2nccc(N3CCC(NC(=O)C4COc5ccccc5O4)C3)n2)cc(OC)c1OC (stereo not shown) [GSK1379761],0%
16,CCc1ccc(-c2ccc3c(c2)-c2nn(C)cc2S(=O)(=O)N3C)cc1,9%
17,COc1cc(Nc2nccc(N3CCC(NC(=O)C(C)c4ccc(Cl)cc4)C3)n2)cc(OC)c1OC (stereo not shown) [GSK1379757],0%
18,CCS(=O)c1ccc(-c2coc3ccc(-c4nnc(C)o4)cc23)cc1 (stereo not shown),0%
19,O=C1NC(=O)C(c2ccccc2)=C1Nc1cccc(O)c1 [SB-390534],0%

row,Compound,%Inh
1,COc1cccc(-n2cnc3c(N)ncnc32)c1 [SKF-97416],8%
2,COc1cc2ncn(-c3cc(OCc4ccncc4)c(C(N)=O)s3)c2cc1OC [GSK336313],0%
3,COC(=O)c1c(-c2ccccc2)c2cc(Br)ccc2c(=O)n1Cc1ccc(S(C)(=O)=O)cc1,0%
4,Nc1ncnc2c1ncn2-c1cccc(F)c1 [SKF-97560],0%
5,Nc1n[nH]c2nnc(-c3ccccc3)c(-c3ccccc3)c12 [GW554060],8%
6,Cc1ccc(-c2ccc3c(ccc4sc5c(c43)NC[C@@H](C)N=C5N(C)C)n2)cn1,0%
7,COc1cc2ncn(-c3cc(OCc4ccc(S(C)(=O)=O)cc4)c(C(N)=O)s3)c2cc1OC [GW869979],0%
8,Cl.NS(=O)(=O)c1cccc(Nc2cc(-c3ccc(F)cc3)n[nH]2)c1 [GW824645],0%
9,COc1cccc(C2=C(N(C)c3ccccc3)C(=O)NC2=O)c1 [SB-334865],0%
10,CCn1c(-c2ccoc2)nc2cnccc21 [SB-733887],0%
11,COc1cc2nccc(Nc3cccc(Oc4ccccc4)c3)c2cc1OC.Cl [GW284543],0%
12,CCC(=O)c1c(-c2ccccc2)c2cc(Cl)ccc2c(=O)n1Cc1cc(S(C)(=O)=O)n(CC(N)=O)n1,0%
13,CCn1c(-c2nonc2N)nc2ccccc21 [SB-693162/GW549034],24%
14,CN(C)c1cc(-c2ccc3c(N)n[nH]c3c2)nc(N)n1 [GSK2219329],0%
15,Cc1ccccc1COc1cc(-n2cnc3cc(Cl)ccc32)sc1C(N)=O [GW813349],0%
16,Cl.c1ccc(Cn2cnc3cc(Nc4ncnc5ccccc45)ccc32)cc1 [GW272142],0%
17,Nc1ncnc2c1ncn2-c1cccc2ccccc12 [SKF-97184],0%
18,COc1ccc(CNC(=O)NC2CCN(c3ccnc(Nc4ccc(F)cc4)n3)C2)cc1 (stereo not shown) [GSK1379706],4%
